Screening data from PubChem BioAssay.
IL-1B inflam inh: inflammasome signaling inhibition, IL-1 beta readout | THP-1 LPS/ATP IL-1B secretion, AlphaLISA, 16 h; active compounds read low | 360,000 compounds, 4.7% hits | activity change, % at 57.5 µM; in the data active = activity change below about -50%; inconclusive = mostly about -30% to -49%
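Secreted IL-1B measured by AlphaLISA bead assay after 16 h compound exposure of THP-1 cells; compounds (final up to 57.5 uM) added 1 h before LPS (250 ng/mL) and ATP (1.25 mM) stimulation; lower signal means less secretion.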
RORgamma inh: ROR gamma (mouse) transcription inhibition. P51450. Drosophila S2 Gal4-RORgamma UAS-luciferase reporter, 20 h. Potency, µM (series often up to 53.6 µM), hits mostly inhibitors. 310,000 compounds, 5.4% hits. AID 2551; note: nearly all actives have a fitted effect of over 60% in size
Target sequence (P51450 whole entry, looked up, the tested form may be a part): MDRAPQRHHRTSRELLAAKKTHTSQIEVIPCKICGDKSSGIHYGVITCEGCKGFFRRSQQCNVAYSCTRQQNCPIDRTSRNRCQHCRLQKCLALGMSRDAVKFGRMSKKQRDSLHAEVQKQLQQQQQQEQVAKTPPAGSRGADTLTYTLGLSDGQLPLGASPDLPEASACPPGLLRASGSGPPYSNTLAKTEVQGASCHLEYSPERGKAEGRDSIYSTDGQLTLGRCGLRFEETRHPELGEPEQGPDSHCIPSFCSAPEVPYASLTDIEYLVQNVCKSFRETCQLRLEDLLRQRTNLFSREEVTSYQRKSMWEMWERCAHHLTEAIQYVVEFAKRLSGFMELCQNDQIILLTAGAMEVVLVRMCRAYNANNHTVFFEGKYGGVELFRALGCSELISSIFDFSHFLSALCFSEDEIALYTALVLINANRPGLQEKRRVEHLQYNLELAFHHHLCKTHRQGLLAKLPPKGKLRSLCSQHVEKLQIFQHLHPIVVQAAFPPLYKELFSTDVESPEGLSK
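In this cell-based reporter format, copper sulfate (700 uM final) drives Gal4–ROR gamma fusion expression from a metallothionein promoter in Drosophila Schneider cells; compounds preincubated 1 hr, reporter read after 20 hr at ambient temperature.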
TDP1 cell noCPT: qHTS for Inhibitors of human tyrosyl-DNA phosphodiesterase 1 (TDP1): qHTS in cells in absence of CPT | DT40 Tdp1-/- hTDP1 cells, no CPT, ATP luminescence, 48 h | Potency, µM (top dose mostly 46.2 µM), most hits filed as inhibitors | 420,000 compounds, 15% hits; note: nearly all actives have a fitted effect of over 55% in size
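Stably hTDP1-transfected Tdp1-null chicken DT40 cells were treated with library compounds minus camptothecin and grown for at least 48 hr at 37 °C, after which cellular ATP was quantified by luminescence.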
LDHA inh: blocks human lactate dehydrogenase A. activity change, % (values are at about 110 or 230 µM). AID 1347041. 480,000 compounds, 0.15% hits. purified LDHA, NADH/diaphorase-resazurin fluorescence; active compounds read low. P00338; in the data active = activity change below about -30%; inconclusive = mostly about -25% to -30%
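Human LDH5 at 2 nM final in Tris HCl pH 7.4 with 0.06 mM NADH and 0.2 mM pyruvate, reacted 5 minutes at room temperature. Remaining NADH coupled via diaphorase/resazurin; resorufin fluorescence read at 0 and 20 minutes, normalized to enzyme-free and DMSO wells.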
DT40 TDP1 CPT: growth inhibition of DT40 Tdp1-/-;hTDP1 cells with camptothecin (screen for TDP1 inhibitors); chicken DT40 Tdp1-/-;hTDP1 cells + 20 nM CPT, ATP luminescence, 48 h; Potency, µM (highest dose often 46.2 µM), usual class: inhibitors; 420,000 compounds, 12% hits; AID 686979; note: nearly all actives have a fitted effect of over 55% in size
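Cell growth measured by CellTiter-Glo luminescence after a minimum 48 h, 37 C compound exposure with 20 nM CPT in Tdp1-knockout DT40 cells stably expressing hTDP1, seeded 400/well; qHTS titration format.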
VP16 counter: Gal4-VP16 reporter inhibition counter-screen; Drosophila S2 Gal4-VP16 UAS-luciferase, luminescence, 20 h; 310,000 compounds, 3.5% hits; Potency, µM (highest dose often 53.6 µM), usual class: inhibitors;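 note: Gal4-VP16 expression switched on by copper sulfate through the metallothionein promoter; nearly all actives have a fitted effect of over 50% in size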
Large screens that a line does not name were inactive. Most compounds without a hit are left out; they make up all but 18% or so of the library. Unless noted, calls come from the whole dose curve; as a rule, active = well fitted curve in the direction sought with a large enough effect; inconclusive = small, poorly fitted or top-dose-only effect, or another doubt; inactive = no such curve, though single readings can be large; an effect the other way counts as inactive or inconclusive.

COc1ccccc1Nc1nc(NCC(C)C)nc(N)c1[N+](=O)[O-]	TDP1 cell noCPT 26µM, DT40 TDP1 CPT inconclusive
CCOc1ccccc1NC(=O)CN(CCc1ccccc1)S(=O)(=O)c1ccc(C)cc1	TDP1 cell noCPT 16µM, DT40 TDP1 CPT inconclusive (no result: IL-1B inflam inh, RORgamma inh, VP16 counter)
CC1(C(=O)NS(=O)(=O)C2CC2)CCN(C(=O)c2c(F)cccc2F)C1 (stereo not given)	none (no result: RORgamma inh, VP16 counter)
O=C(NCc1ccccn1)C(=O)NCC1OCCN1S(=O)(=O)c1ccc(Br)cc1 (stereo not given)	VP16 counter 25.1µM
COc1cc(NC(=O)CN2CCN(CC(=O)Nc3ccccc3OC)CC2)cc(OC)c1	TDP1 cell noCPT inconclusive, DT40 TDP1 CPT 16µM
Fc1ccc(/C=C2\CCCC3=C2N=C2SC=C(c4ccc(F)cc4)N2C3c2ccc(F)cc2)cc1 (stereo not given)	none (no result: IL-1B inflam inh, RORgamma inh, TDP1 cell noCPT, DT40 TDP1 CPT, VP16 counter)
C/C=C/C=C\C(=O)Nc1cccc(C2=NOC3(C2)C[C@@H](C(N)=O)N(C(=O)c2cc([N+](=O)[O-])cc([N+](=O)[O-])c2C)C3)c1 (stereo not given in full)	TDP1 cell noCPT inconclusive, DT40 TDP1 CPT 16µM
CCCN(CC)c1ccc(/C=N/NC(=S)Nc2ccc(CC)cc2)cc1	none (no result: IL-1B inflam inh, RORgamma inh, TDP1 cell noCPT, DT40 TDP1 CPT, VP16 counter)
c1ccc(Oc2nc(-c3ccncc3)nc3ccccc23)cc1	none (no result: IL-1B inflam inh, RORgamma inh, TDP1 cell noCPT, DT40 TDP1 CPT, VP16 counter)
COc1cc(-c2noc(-c3cc(C(C)C)[nH]n3)n2)cc(OC)c1OC	TDP1 cell noCPT 21µM, DT40 TDP1 CPT inconclusive (no result: IL-1B inflam inh, RORgamma inh, VP16 counter)
Cc1ccc(Nc2nc(NC3CCCCC3)nc3c2cnn3C)cc1	none (no result: IL-1B inflam inh, RORgamma inh, TDP1 cell noCPT, DT40 TDP1 CPT, VP16 counter)
COc1ccc(C2CCCN2C(=O)c2nn(C)c(=O)c3ccccc23)cc1 (stereo not given)	none (no result: IL-1B inflam inh, RORgamma inh, TDP1 cell noCPT, DT40 TDP1 CPT, VP16 counter)
Cc1nc2ccccc2c(Cl)c1C/C=C/Cl	none (no result: IL-1B inflam inh, RORgamma inh, TDP1 cell noCPT, DT40 TDP1 CPT, VP16 counter)
COc1cccc(-c2cc(C(=O)Nc3c(C)nn(Cc4ccccc4)c3C)no2)c1	TDP1 cell noCPT 18.4µM, DT40 TDP1 CPT inconclusive, VP16 counter inconclusive
CCOC(=O)c1ccc(NC(=O)C2COc3ccccc3O2)cc1 (stereo not given)	TDP1 cell noCPT inconclusive
Cc1ccc(N(CC(C)C)S(=O)(=O)c2nnc(NC(=O)c3ccco3)s2)cc1	TDP1 cell noCPT 18.4µM, DT40 TDP1 CPT inconclusive (no result: IL-1B inflam inh, RORgamma inh, VP16 counter)
CC(C)(C)c1ccc(C23OC(=O)C(C)(C)C2OC(=O)C3(C)C)cc1 (stereo not given)	none (no result: IL-1B inflam inh, RORgamma inh, TDP1 cell noCPT, DT40 TDP1 CPT, VP16 counter)
N#C/C(=C\c1ccc(Sc2nc3ccccc3[nH]2)o1)c1ccccc1	IL-1B inflam inh -73, TDP1 cell noCPT 18µM, DT40 TDP1 CPT inconclusive, VP16 counter inconclusive
Cc1c(NC(=O)COC(=O)c2ccc[nH]c2=O)c(=O)n(-c2ccccc2)n1C	none
Fc1ccc(/C=C2\CCCC3=C2NC(=S)NC3c2ccc(F)cc2)cc1 (stereo not given)	RORgamma inh 8.9µM, VP16 counter inconclusive (no result: IL-1B inflam inh, TDP1 cell noCPT, LDHA inh, DT40 TDP1 CPT)
FC(F)(F)c1ccnc(NCc2ccc(Cl)cc2)n1	IL-1B inflam inh -55
COc1ccc2c(C)c(CC(=O)NCc3ccc4c(c3)OCO4)c(=O)oc2c1	none (no result: IL-1B inflam inh, RORgamma inh, TDP1 cell noCPT, DT40 TDP1 CPT, VP16 counter)
CCOc1ccc2nc(NC(=O)c3cccnc3)sc2c1	RORgamma inh inconclusive
COc1ccc(-c2csc(NC(=O)CN3C(=O)NC4(CCCC4)C3=O)n2)cc1OC	IL-1B inflam inh -62 (no result: RORgamma inh, VP16 counter)
CCN(C[C@H]1N[C@@](Cc2ccccc2)(C(=O)OC)[C@H]2C(=O)N(Cc3ccccc3)C(=O)[C@@H]12)C(=O)Nc1ccc(F)cc1	IL-1B inflam inh inconclusive, TDP1 cell noCPT 16µM, DT40 TDP1 CPT inconclusive (no result: RORgamma inh, VP16 counter)
CSCCC(NC(=O)c1ccc2ccccc2n1)C(=O)NC(C)C (stereo not given)	none (no result: IL-1B inflam inh, RORgamma inh, TDP1 cell noCPT, DT40 TDP1 CPT, VP16 counter)
Cc1cccc(NC(=S)NCC2(C)CCCC3(C)c4ccc(C(C)C)cc4CCC23)c1 (stereo not given)	none (no result: IL-1B inflam inh, RORgamma inh, TDP1 cell noCPT, DT40 TDP1 CPT, VP16 counter)
CCOc1cc2nc(-c3ccc(OC)c(OC)c3)nc(N3CCOCC3)c2cc1OC	TDP1 cell noCPT inconclusive, DT40 TDP1 CPT 21µM
O=C(Nc1ccc(C(F)(F)F)cc1)c1cc(S(=O)(=O)NC2CCCCC2)ccc1F	TDP1 cell noCPT 18.4µM, DT40 TDP1 CPT 13µM (no result: IL-1B inflam inh, RORgamma inh, VP16 counter)
CCOC(=O)COc1nc(C(C)C)c2c(c1C#N)CCCC2	none (no result: IL-1B inflam inh, RORgamma inh, TDP1 cell noCPT, DT40 TDP1 CPT, VP16 counter)
